This note sets out measurements from ChEMBL document CHEMBL3988442, “University of Dundee, Small-Polar-MMV Screening Library” (2021).

In all, about 66,000 compounds went through this assay and about 960 (1.5%) showed an effect of 50% or more. Many of the other results were omitted from the sample, so strong results are more common in it than they were.

The subject of this assay is Trypanosoma brucei. Nature of the assay: Trypanosoma brucei 72 hour study. The assay is classed as functional, organism-based. Further details: scale not given: in the data most compounds retested in dose-response had high values.

Regarding `CN(C)CCOC[C@H]1CC[C@H]2[C@H](CCN2C(=O)c2ccoc2)O1.O=C(O)C(F)(F)F`, the “Percent Effect” value (30 µM, 30.03 µM) was determined as 21.89%.
On to `Cc1cnn(CC2CCCN2C(=O)c2cn(C)c3ccccc23)c1` (centres undefined), for which, where the note is “10 µM”, the “Percent Effect” value is -33.63%.
On to `Cc1ccc(-c2cc(CNc3ncnc4c3CCNCC4)no2)cc1`, for which, under “30 µM, 30.03 µM”, the “Percent Effect” value turned out to be 31.3%.
As for `CSc1ccc(CN(C)Cc2noc(C(C)(C)C)n2)cc1`, the “Percent Effect” value (30 µM, 30.03 µM) is -12.59%.
As to `Cc1ccc2c(n1)N(CCn1cccn1)CCN(CC1CC1)C2.O=C(O)C(F)(F)F.O=C(O)C(F)(F)F`, the “Percent Effect” value (30.3 µM, […]) was -30.39%.
With `CS(=O)(=O)N1CCC(CNC(=O)C2CCCC2)CC1`, the “Percent Effect” value (30 µM, 30.03 µM) was -35.01%.
Still for that read-out and setting: the figure for `Cc1cc(N2CCC3(CCCN(CCO)C3=O)C2)nc(C)c1C#N` (centres undefined) is -51.69%.
Still for that read-out and setting: the figure for `Cc1cc(C)c(C#N)c(N2CCC3(CCCN(CCO)C3=O)C2)n1` (centres undefined) is -17.57%; for `COCCN1CCCC2(CCN(c3cc(C)c(C#N)c(C)n3)C2)C1=O` (centres undefined) it is 50.02%.
Regarding `Cn1cccc1C(=O)N1CCC2(CCN(C(=O)c3cccnc3)C2)CC1.O=C(O)C(F)(F)F`, the “Percent Effect” value (30.3 µM, […]) is -55.95%.
Regarding `CC1c2ncc(CNC(=O)C3CC3)n2CCN1Cc1ccncc1.O=C(O)C(F)(F)F.O=C(O)C(F)(F)F` (centres undefined), where the note is “30.3 µM, […]”, the “Percent Effect” value is -14.67%.
On the same count and under the same terms, the result for `C[C@@H]1C(=O)NC[C@H]2CN(CCc3ccccc3)C[C@H]21.O=C(O)C(F)(F)F` reads -1.404%.
In the case of `CCc1nc(CN(C(C)=O)C2CCN(CCc3ccccn3)C2)no1` (centres undefined), the “Percent Effect” value (10 µM) is reported as 65.29%.
Turning to `CCc1nc(CN(C(C)=O)C2CCN(CCc3ccccc3)C2)no1` (centres undefined), for the setting “10 µM”, the “Percent Effect” value is given as -54.25%.
As to `CCc1nc(CN(C)C2CCN(CCc3ccccn3)C2)no1` (centres undefined), the “Percent Effect” value (30 µM, 30.03 µM) is reported as 3.156%.
As for `Cc1ccc(CN2C[C@@H]3[C@@H](C(=O)NCC4CC4)CCS(=O)(=O)[C@@H]3C2)cc1.O=C(O)C(F)(F)F`, under “30.3 µM, […]”, the “Percent Effect” value is -76.84%.
On the same count and under the same terms, the result for `O=C1C[C@H]2CC[C@@H](CN1)N2C(=O)Cc1ccsc1` reads -6.652%.
Regarding `CN(C)C(=O)COCc1cncc2c1CCN(Cc1ccccn1)C2.O=C(O)C(F)(F)F.O=C(O)C(F)(F)F`, the “Percent Effect” value (30.3 µM, […]) was -50.95%.
Same read-out and setting: the result for `O=C(NC1CC1)[C@@H]1CCO[C@@H]2CCN(CCc3ccccc3)C[C@@H]21.O=C(O)C(F)(F)F` reads -14.39%; that for `CC(C)n1c2ccccc2c2c1cc(C(=O)N(C)C)n2C`, -58.05%.
For the compound `CC(CNC(=O)c1ccc(C#N)cc1)N1CCc2ccccc21` (centres undefined), the “Percent Effect” value (30.3 µM, […]) worked out at 1.685%.
The same measure, in the same setting: the result for `COc1ccc(NC(=O)NCC(C)N2CCc3ccccc32)cc1` (centres undefined) reads -7.739%; that for `CC(CNC(=O)Nc1ccc(C#N)cc1)N1CCc2ccccc21` (centres undefined), 100.3%.
On the same count and under the same terms, the result for `CC(=O)Nc1c(C)noc1/C=C\c1ccc(S(=O)(=O)NC2CC2)cc1` reads -2.674%.
